Screening data deposited in PubChem by National Center for Advancing Translational Sciences (NCATS).
Shown are actives, neighbours in structure and some others; about 13% of the full set was active somewhere.
Pf growth 96h: P. falciparum growth inhibition at 96 hour, primary screen for plastid delayed-death inhibitors; 6.9% of 320,000 active; Potency, µM (titrated, usually from 28.7 µM), usual class: inhibitors; P. falciparum luciferase reporter growth, 96 h
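P. falciparum expressing integrated firefly luciferase, in erythrocytes at 2% hematocrit, 0.05% parasitemia, incubated with compounds 96 h at 37 C, 5% CO2. Growth inhibition read as loss of luminescence; two-generation exposure targets delayed-death apicoplast inhibitors.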
HCMV inh: human cytomegalovirus inhibition; HFF cells, HCMV-luciferase reporter, 72 h; stronger effect = lower value; 4.5% of 410,000 active; activity change, negative = inhibition, % at 57.5 µM; in the data active = activity change below about -60%; inconclusive = no clear call, values can overlap the other calls; inactive = above about -39%
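Two-dose cell screen: HFF monolayers treated with compounds and infected with luciferase-expressing HCMV at 1 PFU/cell, 72 h at 37C, then lysed for luciferase measurement.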
Pf growth 48h: inhibits P. falciparum growth in the first generation, 48 h | AID 504832 | 5.9% of 310,000 active | Potency, µM (doses to about 28.7 µM), most hits filed as inhibitors | P. falciparum luciferase growth in erythrocytes, 48 h
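Luciferase-expressing parasites in RBCs, 2% Hct / 0.1% parasitemia final; RPMI 1640 + 0.5% Albumax; 37 C, 5% CO2, one generation; luminescence read-out, lower signal = inhibition.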
HCV inh: blocks hepatitis C virus. Huh7.5.1 HCVcc-Cre infection, luciferase reporter, 44 h. Potency, µM (highest dose often 41.8 µM), usual class: inhibitors. 3.4% of 340,000 active. AID 651820
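Seed cells (1,000/well) for 4 h; treat with compound and infect with HCVcc-Cre, moi about 0.5. Incubate 44 h, then detect luciferase activity.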
A number is an active result; - = inactive; ? = inconclusive; . = no result given; + = active, no number; ! = not active in a repeat; [ ] = dose if it differs, or a comment. Unless noted, calls come from the whole dose curve; as a rule, active = well fitted inhibition curve with a large enough effect; inconclusive = small, poorly fitted or top-dose-only effect, or another doubt; inactive = no such curve, though single readings can be large or run the other way.

SMILES	Pf growth 96h	HCMV inh	Pf growth 48h	HCV inh
CN(C)C(=O)Oc1ccnc2cc(Cl)ccc12	-	+	-	-
O=C(/C=C/c1ccc(Br)cc1)NC1CCCCCC1	-	-	-	-
Cc1ccccc1CN1C(=O)c2ccccc2Sc2ccc(C(=O)NCCN3CCOCC3)cc21	?	-	8.3µM	?
CCOc1cc(C(=O)OCc2cc(=O)n3nc(CC)sc3n2)cc(OCC)c1OCC	.	-	.	.
O=C(/C=C/c1ccccc1)NC1CC2CCCC(C1)N2Cc1ccccc1 (centres undefined)	2.3µM	.	?	.
COc1ccc(CCn2c(=O)c3cccnc3n(CC(=O)Nc3c(C)cc(C)cc3C)c2=O)cc1OC	.	-	.	.
COc1ccc(-n2nc(C(=O)NCC(=O)Nc3ccccn3)c3ccccc3c2=O)cc1Cl	9.28µM	-	-	?
Cc1cccc(CC(=O)NCc2nc3cccnc3n2Cc2ccc(F)cc2)c1	.	-63	.	.
COCCn1c(C)cc(O)c(C(c2ccccc2)N2CCN(C)CC2)c1=O (centres undefined)	.	-	.	.
S=C(NCCc1ccc(Cl)cc1)NC1CC1	?	-75	-	-
COc1ccc(-c2c3c(=O)n(C)c(=O)n(C)c3cn2-c2cccc(N)c2)cc1	.	-	.	.
O=C(Nn1c(SCc2ccccc2F)nc2ccsc2c1=O)c1ccccc1	6.6µM	-	-	-
CCOc1ccc2c(c1)C(C)=CC(C)(C)N2S(=O)(=O)c1ccc(C)cc1	?	-79	-	-
COc1cc(CNCCO)cc(Cl)c1OCc1ccc(Cl)cc1Cl	-	-	10µM	?
CCOC(=O)Cc1ccc(NC(=O)NCc2c(-n3cccc3)sc3c2CCCC3)cc1	.	-	.	.
CC(=O)c1c(C)[nH]c(C(=O)CSc2ncnc3sc(-c4ccccc4)cc23)c1C	?	-77	-	?
CCCS(=O)(=O)c1nc(S(=O)(=O)c2ccc(C)cc2)c(N2CCc3ccccc3C2)s1	?	?	2.3µM	?
COc1cc(C(=O)OCc2cccc(S(=O)(=O)N3CCOCC3)c2)ccc1OCC(C)C	?	-	?	10µM
CCN(CC)CCCNc1oc(-c2ccc(OC)cc2)nc1C#N	.	-	.	.
Cc1nn2c(=O)cc(COC(=O)c3ccc(NC(=O)COc4ccc(Cl)cc4)cc3)nc2s1	.	-84	.	.
CN(C)N=Nc1nc2c(c(=O)n(C)c(=O)n2C)n1CC1CO1 (centres undefined)	-	-77	-	4µM
CCOCCCNC(=O)C1CCN(C(=O)c2cc3sccc3n2C)CC1	.	-	.	.
Cc1cccc(OC(=O)CSc2nnc(CNC(=O)c3ccccc3)o2)c1C	.	-	.	.
COc1ccc2c3c([nH]c2c1)[C@@H](CO)N(C(=O)CC1CC1)CC31CCN(Cc2ccncc2)CC1	.	-74	.	.
CC1CN=C(c2cc(Cl)c(N)c(Cl)c2)c2c3ccc(C(F)(F)F)cc3nn21 (centres undefined)	.	-	.	.
SMILES	Pf growth 96h	HCMV inh	Pf growth 48h	HCV inh
COC(=O)C1=CN(c2cccc(OCc3ccccc3)c2)C(N)=C(C#N)C1c1cccc(OC)c1OC (centres undefined)	.	-	.	.
CC1(CSc2ccccc2)CC(=O)N1 (centres undefined)	.	-78.9	.	.
COc1cc(CCNC(=O)c2ccccc2NC(=O)C2=C(C)OCCS2)cc(OC)c1OC	-	-	?	-
CC1=C(C(=O)OCCc2ccccc2)C(c2ccsc2)NC(=O)N1C (centres undefined)	-	-67	-	-
O=C(CCn1cnnn1)Nc1ccc(F)cc1	-	-103!	-	-
COc1ccc(N2CCN(Cc3cc(=O)oc4cc(-c5ccccc5)c(O)cc34)CC2)cc1	2.94µM	-79.9	1.85µM	-
N#Cc1nc(-c2ccc(OCc3ccc(Cl)cc3)cc2)oc1NCCCn1ccnc1	?	-	2.3µM	-
Cc1cc2n(n1)CCCN2C(=O)Nc1ccccc1C(F)(F)F	.	-	.	.
COc1cccc2nc3c(C(=O)NCCN(C)C)cccc3cc12	.	-101	.	?
Cc1cccc(N2CCN(C(=O)CCNS(=O)(=O)c3ccc4c(c3)oc(=O)n4C)CC2)c1C	1.3µM	-	?	?
CN(C)c1ccc(/C=N/NC(=O)C(=O)/C=C2\NC3(CCCC3)Cc3ccccc32)cc1	2.6µM	-63	?	?
COc1ccc(S(=O)(=O)N2CCC(C(=O)NC3CCCCC3)CC2)cc1C	?	-	-	-
CCCCCC[n+]1c(-c2ccccc2)csc1Nc1ccccc1	?	-	3.29µM	-
COc1cc(NC(=O)CSc2ccc(-c3ccco3)nn2)cc(OC)c1	10.4µM	-	-	?
COc1ccc(NC(=O)N(C)C[C@H]2OCCCC[C@H](C)Oc3ccc(NC(=O)Nc4cccc5ccccc45)cc3C(=O)N([C@@H](C)CO)C[C@H]2C)cc1	.	-	.	.
COc1ccc(OC)c(CNC(=O)c2ccccc2NC(=O)c2nsc3ccccc23)c1	.	-	.	.
CCOC(=O)C1(CCCc2ccccc2)CCN(C(=O)C2=C(C)OCCO2)CC1	-	-69	?	?
c1ccc(Sc2cccc3ccccc23)c(CNC2=NCCN2)c1	0.93µM	-67	1.2µM	?
CCc1ccc(NS(=O)(=O)c2ccc3oc(=O)c4ncn(CC)c4c3c2)cc1	.	-	.	.
COCCNC(=O)c1cccc(NC(=O)C2=C(C)OCCS2)c1	?	-	-	-
COc1ccc(C(=O)N2CCC2)cc1S(=O)(=O)NCc1ccc(Cl)cc1	.	-	.	-
CCc1cccc(C)c1NC(=O)CN1CCCN(Cc2ccccc2Cl)S1(=O)=O	.	+	.	.
COc1ccc(CCNC(=O)c2ccccc2NC(=O)C2=C(C)OCCS2)c(OC)c1	?	-	?	10µM
COc1ccc(CCNC(=O)c2cccs2)cc1OC	-	-	-[1.15 µM]	-
CCCn1c(=O)c(C(=O)NCc2ccccc2)c(O)c2ccccc21	-	-	-	?
SMILES	Pf growth 96h	HCMV inh	Pf growth 48h	HCV inh
CCOc1ccc(N(CC)C(=O)Cn2cnc3sc(C)c(S(=O)(=O)N4CCN(c5ncccn5)CC4)c3c2=O)cc1	.	-	.	.
COc1ccc2c(=O)cc(-c3ccncc3)oc2c1OC	.	-	.	11µM
O=C(Nc1ccc(Cl)cc1F)c1cc(S(=O)(=O)NC2CCCCCC2)ccc1F	.	-	.	.
Cc1ccc(CCNC(=O)c2ccc(CSc3nc4ccncc4n3Cc3ccc(F)cc3)cc2)cc1	.	-70	.	.
COC(=O)c1ccccc1NC(=O)c1ccc2c(c1)CCN2S(C)(=O)=O	.	-	.	.
Cc1ccc(C(=O)OCc2cn(-c3ccccc3)nn2)cc1	?	-	13µM	-
FC(F)Sc1ccc(-n2cc(-c3ccccc3)[n+]3c2CCC3)cc1	0.66µM	-	1.2µM	?
COc1ccc(CCNC(=O)CCCCn2c(=O)c3ccccc3n(Cc3cccc(C)c3)c2=O)cc1OC	.	-	.	.
COc1ccc(CCNC(=O)CSc2cc(=O)[nH]c(N)n2)cc1OC	12µM	-	-	-
CCOc1ccc(NC(=O)c2oc3ccccc3c2NC(=O)C(C)(C)C)cc1	.	-	.	.
CCOC(=O)C(=CNc1ccccc1Cl)C(=O)OCC	?	-61	-	?
